Screening results: PubChem, Broad Institute
This excerpt belongs to a sample that is enriched for hits.
IDE exosite FP: insulin-degrading enzyme (human) exo-site inhibition | P14735 | purified IDE, FL-6b probe fluorescence polarization; active compounds read low | AID 1259349 | z-score at 20 µM | 6.3% of 17,000 active;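 active means z-score of -3 or lower, meaning strong loss of probe binding signal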;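 further: His-tagged human IDE residues 42-1019 made in E. coli with 30 nM FL-6b probe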
Target sequence (P14735 42-1019 limits assumed): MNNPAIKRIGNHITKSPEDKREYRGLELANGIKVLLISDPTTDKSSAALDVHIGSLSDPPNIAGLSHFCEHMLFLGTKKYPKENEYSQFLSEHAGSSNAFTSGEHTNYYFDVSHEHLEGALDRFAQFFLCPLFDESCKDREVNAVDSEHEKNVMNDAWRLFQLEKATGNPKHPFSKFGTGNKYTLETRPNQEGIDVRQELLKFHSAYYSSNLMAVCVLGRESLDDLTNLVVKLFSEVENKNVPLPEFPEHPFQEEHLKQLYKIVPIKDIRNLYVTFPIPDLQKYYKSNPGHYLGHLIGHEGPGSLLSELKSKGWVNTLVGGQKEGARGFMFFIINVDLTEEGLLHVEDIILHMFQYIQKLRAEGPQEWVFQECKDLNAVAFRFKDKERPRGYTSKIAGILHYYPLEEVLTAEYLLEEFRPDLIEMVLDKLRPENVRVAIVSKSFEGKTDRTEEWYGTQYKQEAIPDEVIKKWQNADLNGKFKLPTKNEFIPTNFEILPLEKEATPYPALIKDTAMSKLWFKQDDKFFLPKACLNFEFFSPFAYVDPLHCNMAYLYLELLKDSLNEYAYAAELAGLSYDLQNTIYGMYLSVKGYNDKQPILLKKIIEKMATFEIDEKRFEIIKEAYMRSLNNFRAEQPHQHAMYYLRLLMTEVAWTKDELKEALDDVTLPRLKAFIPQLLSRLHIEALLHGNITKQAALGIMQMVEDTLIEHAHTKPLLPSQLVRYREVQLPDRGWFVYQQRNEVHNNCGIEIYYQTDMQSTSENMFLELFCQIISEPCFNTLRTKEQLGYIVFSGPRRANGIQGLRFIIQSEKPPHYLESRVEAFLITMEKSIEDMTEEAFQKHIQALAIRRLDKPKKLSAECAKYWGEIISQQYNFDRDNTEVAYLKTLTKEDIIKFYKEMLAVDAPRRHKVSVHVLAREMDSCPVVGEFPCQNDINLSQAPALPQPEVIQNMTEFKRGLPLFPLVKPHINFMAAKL
A number is an active result; i = inactive.

SMILES	IDE exosite FP
O=C1N[C@@H](c2ccccc2)COCc2cnnn2CC[C@@H]1Cc1ccc(C(F)(F)F)cc1	i
O=C(Cc1ccccn1)N1CC(=O)N2[C@@H](CO)[C@@H](c3ccc(-c4ccc(F)cc4)cc3)[C@@H]2C1	i
CCS(=O)(=O)N1CCCCN2[C@H](C1)[C@H](c1ccc(C#Cc3ccccn3)cc1)[C@@H]2CO	i
O=C(C1CC1)N1CC(=O)N2[C@H](CO)[C@@H](c3ccc(C#CCc4ccccc4)cc3)[C@H]2C1	i
Cc1ccccc1-c1ccc([C@H]2[C@@H](CO)N3CCCCN(S(=O)(=O)c4cn(C)cn4)C[C@@H]23)cc1	-3.4
COc1ccc(C[C@H]2CCc3cnnn3COCCNC2=O)cc1	i
COc1ccccc1C#Cc1ccc([C@@H]2[C@@H](CO)N3CCCCN(C(=O)C4CCC4)C[C@H]23)cc1	-8.3
O=C1CNC[C@H]2[C@H](c3ccc(C#CC4CCCC4)cc3)[C@H](CO)N12	i
COCC(=O)N1C[C@H](C)[C@H](OC)CN(C)C(=O)c2ccc(NC(=O)Nc3cccc(F)c3)cc2OC[C@@H]1C	i
COCC#Cc1ccc([C@@H]2[C@H](CO)N3CCCCN(C(=O)NC4CCCC4)C[C@@H]23)cc1	i
COc1cccc(S(=O)(=O)N2[C@@H]3CNC[C@H]2C3c2ccc(-c3ccccc3C)cc2)c1 (some centres undefined)	-5.31
CC(C)C#Cc1ccc([C@@H]2[C@H](CO)N3CCCCN(C(=O)Nc4ccccc4)C[C@@H]23)cc1	i
COCCNC(=O)C[C@@H]1CC[C@@H]2[C@H](COc3ccc(NS(=O)(=O)c4ccc(Cl)cc4)cc3C(=O)N2C)O1	i
COc1cccc(-c2ccc([C@@H]3[C@@H](C#N)N(C(=O)Cc4ccncc4)[C@@H]3CO)cc2)c1	-10
Cc1ccccc1-c1ccc(C2[C@H]3CNC[C@@H]2N3C(=O)Nc2ccc(F)cc2)cc1 (some centres undefined)	i
Cc1ccc(-c2ccc([C@@H]3[C@H]4CN(C(=O)c5ccncc5)CC(=O)N4[C@H]3CO)cc2)cc1	-4.4
CN(C)CC#Cc1ccc([C@@H]2[C@H]3CN(C(=O)C4CCC4)CCCCN3[C@H]2CO)cc1	i
COc1ccc(C#Cc2ccc([C@@H]3[C@H](CO)N4CCCCN(C(=O)Nc5ccccc5)C[C@@H]34)cc2)cc1	i
O=C(c1cccc(F)c1)N1CCCCN2[C@H](CO)[C@H](c3ccc(-c4cccnc4)cc3)[C@H]2C1	i
N#C[C@@H]1N[C@@H](CO)[C@H]1c1ccc(C#Cc2ccc(F)cc2)cc1	i
O=C(Nc1cc(F)ccc1F)N1CC(=O)N2[C@H](CO)[C@@H](c3ccc(-c4ccc(F)cc4)cc3)[C@@H]2C1	i
COc1cccc(C#Cc2ccc([C@@H]3[C@@H](CO)N4C(=O)CN(C(=O)C5CC5)C[C@@H]34)cc2)c1	i
CCCC#Cc1ccc([C@H]2[C@H](CO)N3C(=O)CN(C(=O)c4ccccn4)C[C@@H]23)cc1	i
O=C(c1ccccc1F)N1CC(=O)N2[C@@H](CO)[C@@H](c3ccc(C#Cc4ccccc4)cc3)[C@@H]2C1	i
CCN(C[C@@H]1N[C@@H](CO)[C@H]1c1ccc(-c2cccc(F)c2)cc1)C(=O)COC	i
SMILES	IDE exosite FP
OC[C@H]1[C@@H](c2ccc(C#Cc3ccccc3)cc2)[C@@H]2CN(CC3CCOCC3)CCCCN12	-5.38
O=C(C[C@@H]1CC[C@H]2[C@@H](COC[C@@H](O)CN2C(=O)c2cccnc2)O1)NCC1CC1	i
C[C@@H]1CN([C@H](C)CO)C(=O)c2cc(-c3ccc(F)cc3)cnc2O[C@H]1CN(C)S(C)(=O)=O	i
CCCC#Cc1ccc([C@@H]2[C@@H](CO)N3C(=O)CN(C(=O)c4ccccn4)C[C@H]23)cc1	i
O=C(c1ccccn1)N1CC(=O)N2[C@H](C1)[C@H](c1ccc(C#Cc3ccccc3)cc1)[C@@H]2CO	-6.4
COCC#Cc1ccc([C@@H]2[C@@H](CO)N3C(=O)CN(C(=O)Nc4cc(F)ccc4F)C[C@H]23)cc1	i
CNC[C@@H]1Oc2ccc(NS(=O)(=O)c3ccc(OC)cc3)cc2C(=O)N([C@@H](C)CO)C[C@@H]1C	i
O=C(Nc1ccccc1)N1CC(=O)N2[C@H](CO)[C@@H](c3ccc(-c4ccc(F)cc4)cc3)[C@H]2C1	i
C[C@@H]1CN([C@H](C)CO)C(=O)c2cc(NC(=O)Nc3cccc4ccccc34)ccc2O[C@H]1CN(C)S(=O)(=O)c1cccs1	i
COCC(=O)N1CC2(C1)CN(Cc1cccc(F)c1)[C@@H](CO)c1c2c2ccc(OC)cc2n1C	i
C/C=C/c1ccc([C@H]2[C@@H](CO)N(CCC)[C@@H]2CN(CC)C(=O)c2ccccn2)cc1	i
O=C(c1ccccn1)N1CC(=O)N2[C@@H](CO)[C@@H](c3ccc(C#CCc4ccccc4)cc3)[C@@H]2C1	-4.7
COc1ccc(C#Cc2ccc([C@H]3[C@H]4CN(C(=O)c5ccncc5)CCCCN4[C@H]3CO)cc2)cc1	i
O=C(C1CCC1)N1C[C@@H]2N[C@H](C1)C2c1ccc(-c2cccc(F)c2)cc1 (some centres undefined)	i
O=C1CN(S(=O)(=O)c2cccc(F)c2)C[C@@H]2[C@@H](c3ccc(-c4ccc(F)cc4)cc3)[C@@H](CO)N12	i
